This is an account of results in PubChem BioAssay (Tox21).

In assay [1] the target is Thyrotropin receptor (Homo sapiens) (UniProt P16473). Nature of the assay: qHTS assay to identify small molecule antagonists of the thyroid stimulating hormone receptor (TSHR) signaling pathway (AID 1259385; calls by dose curve; note: nearly all actives have a fitted effect of over 20% in size). The procedure, abridged:
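TSHR-HEK293 cells were plated and held 18 h at 37C/5% CO2, then given compound plus Ro20-1724 and stimulated with TSH at 1.5 ng/mL final. After 30 min at room temperature, cAMP was detected with cAMP-d2/anti-cAMP-cryptate (1 h) by fluorescence.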
In general terms: In qHTS, concentration-response curves come from the screen itself.

Assay [2] is described as follows: qHTS assay to identify small molecule agonists of the estrogen receptor alpha (ER-alpha) signaling pathway in the presence of an antagonist - cell viability counter screen (AID 1259386).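 Note: series mostly up to about 92 µM; cells exposed to compounds for 22 h at 37 °C before the viability read; nearly all actives have a fitted effect of over 30% in size.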 The procedure, abridged:
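Viability counter screen using VM7Luc4E2 (full-length ER-alpha, four ERE-luciferase). The cells were treated with compounds alongside ICI-182,780 10.0nM for 22hr, and live-cell protease fluorescence was quantified with CellTiter-Fluor.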

In assay [3] the target is Progesterone receptor (Homo sapiens) (UniProt P06401). Nature of the assay: qHTS assay to identify small molecule agonists of the progesterone receptor (PR) signaling pathway (AID 1346784; calls by dose curve; note: nearly all actives have a fitted effect of over 30% in size). A digest of the protocol:
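PR-UAS-bla HEK 293T cells (beta-lactamase reporter under UAS) in 2% charcoal-stripped FBS, dosed with 23 nL compound after 6 hr, incubated 16hr at 37C. LiveBLAzer B/G FRET substrate added, fluorescence read after 2 hours.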

Assay [4] has the same target. Put plainly: qHTS assay to identify small molecule antagonists of the progesterone receptor (PR) signaling pathway (AID 1346795; active = well fitted inhibition curve with a large enough effect in the signal ratio in the repeat runs, not every such curve was filed as active; the % refers to the signal ratio). The procedure, abridged:
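PR-UAS-bla HEK293T cells with beta-lactamase reporter under UAS control, in 2% charcoal-stripped FBS, treated with compounds plus 1 nM promegestone (R5020, final) for 16 hr at 37C. Read-out: FRET beta-lactamase substrate fluorescence after 2 hr at room temperature.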

Assay [5] in a line: qHTS assay to identify small molecule antagonists of the progesterone receptor (PR) signaling pathway - cell viability counter screen (AID 1346798). Note: series mostly up to about 92 µM; nearly all actives have a fitted effect of over 50% in size. A digest of the protocol:
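PR-UAS-bla HEK293T cells, 3,000/well in 2% charcoal-stripped FBS medium, dosed with compounds plus R5020 agonist and incubated 16 h at 37C. Viability then measured in the same wells by CellTiter-Glo luminescence after 30 min at RT.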

Assay [6] in a line: qHTS assay to identify small molecule agonists of the progesterone receptor (PR) signaling pathway - cell viability counter screen (AID 1346799; calls by dose curve; note: nearly all actives have a fitted effect of over 45% in size; note: potency is the fitted concentration of half-maximal effect). The procedure, abridged: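 Counter screen in the PR-UAS-bla HEK293T wells (2% charcoal-stripped FBS, 16 h compound exposure at 37 C) after the bla read. CellTiter-Glo added, 30 min at room temperature, luminescence read as cell viability.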

Assay [7] can be described thus: qHTS assay to identify small molecule antagonists of the TGF-beta/Smad signaling pathway - cell viability counter screen (AID 1346824). Note: nearly all actives have a fitted effect of over 50% in size. A digest of the protocol:
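SBE-bla HEK 293T cells were plated overnight at 37 C, then given compounds in DMSO plus TGF-beta1 (added as 0.25 ng/mL solution) for 5 hr. After the bla read, CellTiter-Glo was added to the same wells and luminescence read after 30 min at room temperature.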

Assay [8] is described as follows: qHTS assay to identify small molecule agonists of the TGF-beta/Smad signaling pathway - cell viability counter screen (AID 1346829). Note: top concentration of the series differs between compounds; nearly all actives have a fitted effect of over 45% in size. A digest of the protocol: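 After overnight seating at 37 C and 5% CO2, reporter cells got compounds for 5 hr and FRET substrate for 2 hr; cell viability then came from CellTiter-Glo luminescence.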
A short description of assay [9]: qHTS assay to identify small molecule agonists of the TGF-beta/Smad signaling pathway (AID 1346859; active = well fitted activation curve with a large enough effect in the signal ratio in the repeat runs, not every such curve was filed as active; the % refers to the signal ratio; note: series mostly up to about 77 µM). A digest of the protocol: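 SBE-bla HEK293T cells plated overnight, then compound exposure for 5 h at 37 C. Beta-lactamase reporter read with LiveBLAzer B/G FRET substrate after 2 h at room temperature, fluorescence at 405 nm excitation, 460/530 nm emission.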
The target of assay [10] is Thyrotropin-releasing hormone receptor (Homo sapiens) (UniProt P34981). Put plainly: qHTS assay to identify small molecule antagonists of the thyrotropin-releasing hormone receptor (TRHR) signaling pathway (AID 1346877; active = well fitted inhibition curve with a large enough effect in the repeat runs, not every such curve was filed as active; note: series mostly up to about 51 µM). The procedure, abridged:
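Following an 18 h incubation at 37 °C and a 2 h calcium dye load, TRHR-HEK293 cells were exposed to compound (5 min, room temperature) and challenged with TRH, 1 nM final.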

Each structure is given as a SMILES string. Where “and” joins values, the source holds several entries; their conditions need not be identical. Equal entries are not always repeated. Inconclusive results are not listed. Some structures have more than one record in an assay (separate samples or runs), and their calls can disagree. Calls of active or inactive are those of the source. Unless noted, calls come from the whole dose curve; as a rule, active = well fitted curve in the direction sought with a large enough effect in the repeat runs; inconclusive = weak or mixed curves; inactive = no such curve, though single readings can be large; an effect the other way counts as inactive or inconclusive.
% is set by controls: 0 for no effect and ±100 for the full control effect.

Progesterone receptor (Homo sapiens), sequence (P06401 whole entry, looked up): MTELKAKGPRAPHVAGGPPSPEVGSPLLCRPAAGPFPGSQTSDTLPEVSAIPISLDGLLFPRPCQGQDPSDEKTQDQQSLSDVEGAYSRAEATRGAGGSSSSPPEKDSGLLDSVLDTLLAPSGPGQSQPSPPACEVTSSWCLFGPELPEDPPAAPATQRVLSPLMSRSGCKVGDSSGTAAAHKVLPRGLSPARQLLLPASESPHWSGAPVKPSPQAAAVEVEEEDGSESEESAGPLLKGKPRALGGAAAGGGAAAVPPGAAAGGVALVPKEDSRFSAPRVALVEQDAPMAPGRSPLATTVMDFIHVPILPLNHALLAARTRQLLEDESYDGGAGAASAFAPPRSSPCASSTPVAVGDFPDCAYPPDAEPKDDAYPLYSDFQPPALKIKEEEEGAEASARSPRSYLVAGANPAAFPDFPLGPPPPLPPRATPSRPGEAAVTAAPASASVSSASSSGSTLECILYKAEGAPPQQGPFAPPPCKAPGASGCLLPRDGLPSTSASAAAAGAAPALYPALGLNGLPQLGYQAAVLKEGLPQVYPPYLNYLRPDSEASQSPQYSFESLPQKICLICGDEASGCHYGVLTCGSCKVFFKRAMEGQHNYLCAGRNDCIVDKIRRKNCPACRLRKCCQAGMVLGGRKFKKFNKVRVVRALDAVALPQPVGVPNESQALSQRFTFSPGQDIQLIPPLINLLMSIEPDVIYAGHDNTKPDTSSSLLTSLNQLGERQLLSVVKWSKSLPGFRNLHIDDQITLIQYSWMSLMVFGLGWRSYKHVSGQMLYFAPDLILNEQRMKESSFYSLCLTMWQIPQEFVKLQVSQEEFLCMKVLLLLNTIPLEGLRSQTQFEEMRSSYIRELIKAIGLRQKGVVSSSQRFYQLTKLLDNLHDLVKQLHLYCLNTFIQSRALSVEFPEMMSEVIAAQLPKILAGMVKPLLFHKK
Thyrotropin-releasing hormone receptor (Homo sapiens), sequence (P34981 whole entry, looked up): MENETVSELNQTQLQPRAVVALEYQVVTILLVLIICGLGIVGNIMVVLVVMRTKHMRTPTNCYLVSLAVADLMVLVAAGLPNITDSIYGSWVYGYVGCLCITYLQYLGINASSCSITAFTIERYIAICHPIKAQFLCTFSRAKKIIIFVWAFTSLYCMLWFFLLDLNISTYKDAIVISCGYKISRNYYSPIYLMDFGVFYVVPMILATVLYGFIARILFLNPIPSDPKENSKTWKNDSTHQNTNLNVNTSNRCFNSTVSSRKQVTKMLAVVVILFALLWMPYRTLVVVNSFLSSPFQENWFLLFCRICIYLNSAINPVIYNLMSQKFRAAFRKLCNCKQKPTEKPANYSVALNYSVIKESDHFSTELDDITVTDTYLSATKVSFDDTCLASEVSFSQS
Thyrotropin receptor (Homo sapiens), sequence (P16473 whole entry, looked up): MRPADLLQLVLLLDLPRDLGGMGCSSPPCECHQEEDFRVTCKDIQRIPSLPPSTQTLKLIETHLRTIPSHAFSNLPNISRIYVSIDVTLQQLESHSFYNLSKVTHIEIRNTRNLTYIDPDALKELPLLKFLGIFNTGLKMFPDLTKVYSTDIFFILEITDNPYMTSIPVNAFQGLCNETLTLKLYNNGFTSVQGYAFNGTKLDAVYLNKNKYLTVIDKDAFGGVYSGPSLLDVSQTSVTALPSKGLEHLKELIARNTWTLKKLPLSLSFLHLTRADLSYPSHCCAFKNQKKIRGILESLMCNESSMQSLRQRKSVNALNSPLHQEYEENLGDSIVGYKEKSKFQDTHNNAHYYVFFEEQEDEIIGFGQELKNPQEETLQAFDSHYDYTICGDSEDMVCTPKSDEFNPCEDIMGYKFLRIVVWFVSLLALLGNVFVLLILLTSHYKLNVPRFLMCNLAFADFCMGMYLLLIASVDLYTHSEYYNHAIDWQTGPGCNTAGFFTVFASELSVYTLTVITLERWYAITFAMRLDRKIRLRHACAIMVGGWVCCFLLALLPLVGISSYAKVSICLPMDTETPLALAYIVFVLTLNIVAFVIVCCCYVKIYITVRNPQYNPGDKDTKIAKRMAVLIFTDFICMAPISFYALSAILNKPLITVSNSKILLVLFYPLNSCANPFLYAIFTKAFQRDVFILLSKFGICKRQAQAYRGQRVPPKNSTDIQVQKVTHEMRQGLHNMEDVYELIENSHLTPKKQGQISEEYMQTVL

With `O=C(Cl)C(Cl)(Cl)Cl`, the compound was called inactive in assay [1], in [7] and in [9]. Moreover, the Potency entry in assay [2], in assay [3], in [4], in assay [5], in assay [6] and in [8] was “inactive” each time. The Potency entry in [10] is “inactive”.

As to `CNC(=O)Oc1ccccc1C(C)C`, the call in [1], in assay [7] and in assay [9] was inactive. For the same compound, the Potency entry in [2], in [3], in assay [4], in assay [5], in [6] and in assay [8] was “inactive” in each case.

On to `CC(O)CCl` (stereo not drawn), for which the compound was called inactive in [1], in [7] and in assay [9]. Besides, the Potency result in assay [2], in [3], in assay [4], in [5], in assay [6] and in assay [8] was “inactive” in each case.

`S=C=S`: the compound was classed as inactive in assay [1], in [7] and in assay [9]. For the same compound, the Potency result in assay [2], in assay [3], in assay [4], in assay [5], in assay [6] and in [8] was “inactive” in each case. In addition, the Potency result in assay [10] was “inactive”.

For `O=C(O)CBr`, the compound was classed as inactive in [1], in [7] and in [9]. Also, the Potency result in [2], in assay [3], in assay [4], in [5], in [6] and in [8] was “inactive” throughout. Besides, the Potency entry in [10] was “inactive”.

On to `C=CCCC#N`, for which the compound was called inactive in assay [1], in [7] and in [9]. Besides, the Potency result in assay [2], in assay [3], in assay [4], in assay [5], in [6] and in assay [8] was “inactive” in each case. For the same compound, the Potency result in [10] is “inactive”.

In the case of `CCCCOC(C)=O`, the call in assay [1], in assay [7] and in [9] was inactive. The Potency result in [2], in assay [3], in [4], in assay [5], in [6] and in assay [8] was “inactive” in each case. For the same compound, the Potency entry in [10] is “inactive”.

Take `O=[N+]([O-])c1cccc(CCl)c1`: the result in [1], in assay [7] and in [9] was inactive. Further, the Potency result in assay [2], in assay [3], in [4], in assay [5], in assay [6] and in [8] was “inactive” throughout. For the same compound, the Potency result in assay [10] is “inactive”.

Turning to `COc1cccc(C=O)c1`, the compound was called inactive in [1], in [7] and in [9]. Also, the Potency entry in assay [2], in assay [3], in assay [4], in assay [5], in [6] and in [8] was “inactive” in each case. The Potency result in assay [10] is “inactive”.

As to `CN(C)C(=O)Oc1cc(OC(=O)N(C)C)cc(C(O)CNC(C)(C)C)c1` (stereo not drawn), the call in [1], in assay [7] and in assay [9] was inactive. Further, the Potency entry in assay [2], in assay [3], in [4], in assay [5], in [6] and in assay [8] was “inactive” in each case. In addition, the Potency result in [10] is “inactive”.

For `ClCCCCl`, the result in assay [1], in assay [7] and in assay [9] was inactive. Moreover, the Potency result in assay [2], in [3], in [4], in assay [5], in assay [6] and in [8] was “inactive” in each case. Besides, in assay [10], the Potency result was “inactive”.

On to `N#CC(Br)(Br)C(N)=O`, for which the result in [1], in assay [7] and in [9] was inactive. Besides, the Potency result in assay [2], in assay [3], in assay [4], in assay [5], in [6] and in assay [8] was “inactive” throughout. In addition, in [10], the Potency entry was “inactive”.

In the case of `ClC(Cl)(Cl)Cl`, the compound was called inactive in assay [1], in assay [7] and in [9]. Also, the Potency result in assay [2], in assay [3], in assay [4], in assay [5], in assay [6] and in assay [8] was “inactive” in each case. Also, in assay [10], the Potency result was “inactive”.

With `CC(=NC#N)N(C)Cc1ccc(Cl)nc1`, the compound was called inactive in assay [1], in assay [7] and in assay [9]. Moreover, the Potency entry in [2], in assay [3], in assay [4], in assay [5], in assay [6] and in assay [8] was “inactive” in each case. In assay [10], the Potency entry was “inactive”.

In the case of `CCC(C)(C#N)N=NC(C)(C#N)CC` (stereo not drawn), the outcome in assay [1], in [7] and in assay [9] was inactive. The Potency result in assay [2], in assay [3], in assay [4], in assay [5], in [6] and in assay [8] was “inactive” throughout. Further, the Potency entry in [10] is “inactive”.

As to `C/C(=N\NC(=O)Nc1cc(F)cc(F)c1)c1ncccc1C(=O)O`, the call in [1], in [7] and in assay [9] was inactive. Besides, the Potency entry in assay [2], in [3], in [4], in [5], in assay [8] and in assay [10] was “inactive” each time. Besides, in assay [6], the Potency result was “inactive and 68.6 µM (active)”.

As to `C=CC=O`, the result in assay [1], in assay [7] and in assay [9] was inactive. In addition, the Potency result in assay [2], in assay [3], in assay [4], in assay [5], in [6] and in [8] was “inactive” throughout. Moreover, the Potency entry in [10] is “inactive”.

Regarding `CCCCCCC(=O)CCCCCC/C=C/C[C@@H](O)[C@H](O)[C@@](N)(CO)C(=O)O`, the values for the activity change, negative = inhibition in assay [1] and in [4] were -2.59% [at 19 µM] (inactive) and 0.638% [at 18.9 µM] (inactive), respectively. Also, the activity change, negative = cytotoxicity in [2] is -0.798% [at 19 µM] (inactive); in [5], -9.78% [at 18.9 µM] (inactive); in assay [6], -2.82% [at 19 µM] (inactive); in assay [8], 4.19% [at 15.8 µM] (inactive). For the same compound, the activation was -0.536% [at 19 µM] (inactive) in assay [3] and -6.21% [at 15.8 µM] (inactive) in assay [9]. The viability change, negative = cytotoxic in assay [7] was -3.48% [at 15.8 µM] (inactive). Moreover, the activity, negative = inhibition in assay [10] was 7.27% [at 10.5 µM] (inactive).

Turning to `ClC1=C(Cl)C2(Cl)C(CBr)CC1(Cl)C2(Cl)Cl` (stereo not drawn), the compound was classed as inactive in assay [1], in assay [7] and in [9]. Also, the Potency result in assay [2], in assay [3], in assay [4], in assay [5], in assay [8] and in [10] was “inactive” each time. Moreover, the Potency in assay [6] was 68.6 µM (active) and inactive.

Turning to `CCOC(=O)N(C)N=O`, the compound was called inactive in assay [1], in assay [7] and in assay [9]. In addition, the Potency entry in assay [2], in [3], in assay [4], in assay [5], in [6] and in [8] was “inactive” in each case. For the same compound, in assay [10], the Potency result is “inactive”.

Consider `O=C(O)C(Br)(Br)Br`, for which the compound was classed as inactive in [1], in [7] and in [9]. For the same compound, the Potency entry in [2], in [3], in assay [4], in assay [5], in assay [6] and in assay [8] was “inactive” each time. Also, the Potency entry in assay [10] is “inactive”.

With `CC(C)[N+](C)(CCC(C(N)=O)(c1ccccc1)c1ccccc1)C(C)C`, the call in assay [1], in assay [7] and in [9] was inactive. The Potency entry in [2], in [3], in assay [4], in assay [5], in assay [6] and in assay [8] was “inactive” in each case. In assay [10], the Potency entry was “inactive”.

As to `CCCCCCC1CCOC1=O` (stereo not drawn), the compound was called inactive in assay [1], in assay [7] and in assay [9]. Moreover, the Potency entry in assay [2], in assay [3], in assay [4], in [5], in assay [6] and in assay [8] was “inactive” throughout. Besides, the Potency entry in assay [10] was “inactive”.

In the case of `C/C=C/CC#N`, the result in assay [1], in assay [7] and in [9] was inactive. In addition, the Potency entry in [2], in [3], in [4], in assay [5], in [6] and in [8] was “inactive” each time. For the same compound, the Potency result in [10] was “inactive”.
